Experimental data as given in PubChem BioAssay (EPA / NIEHS).
Calls of active or inactive are those of the source. How the source made its calls: active means hit-call score of the fitted dose curve at least 0.9, where 1 is the maximum; inactive means score below 0.9.

What was measured:
Conditions in all cases: mRNA level, 48 h; actives raise or lower the signal
[1] = read-out: MicroRNA 122 (MIR122), gene 406906; experiment: LTEA_HepaRG_MIR122: Life Technologies and Expression Analysis (LTEA) Assay for MicroRNA 122 (MIR122) using HepaRG (AID 2283516); further: the transcript read is the microRNA miR-122
In short: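 Changes in transcript abundance, up or down relative to 0.5% DMSO vehicle, were scored after 48 h chemical treatment of HepaRG cells (maximum 100 uM). Quantification used TaqMan qRT-PCR normalized to housekeeping genes.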

[2] = read-out: matrix metalloproteinase-10 (MMP10), MMP10 (gene 4319); experiment: LTEA_HepaRG_MMP10: Life Technologies and Expression Analysis (LTEA) Assay for matrix metalloproteinase-10 (MMP10) using HepaRG (AID 2283517)
In short: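 Transcript levels come from Fluidigm qRT-PCR normalized to three housekeeping genes, with curves fitted bidirectionally against 0.5% DMSO. Human HepaRG cells were dosed for 48 hours at concentrations up to 100 uM.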

[3] = read-out: MYC, MYC (gene 4609); experiment: LTEA_HepaRG_MYC: Life Technologies and Expression Analysis (LTEA) Assay for MYC using HepaRG (AID 2283518)
In short: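 HepaRG, ~100,000 cells/well, collagen I; 48 h plating; serum-free induction medium; 48 h dosing, duplicate, 100 uM top, half-log, 0.5% DMSO; total RNA → qRT-PCR MYC; gain/loss fit vs DMSO.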

[4] = read-out: matrix metalloproteinase-3 (MMP3), MMP3 (gene 4314); experiment: LTEA_HepaRG_MMP3: Life Technologies and Expression Analysis (LTEA) Assay for matrix metalloproteinase-3 (MMP3) using HepaRG (AID 2283519)
In short: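 qRT-PCR read-out of MMP3 mRNA (normalised to three housekeeping genes) in HepaRG liver cells after 48 h chemical exposure; 8-point half-log series, top 100 uM, 0.5% DMSO vehicle. Bidirectional curve fitting against DMSO baseline.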

[5] = read-out: Paternally Expressed 10 (PEG10), PEG10 (gene 23089); experiment: LTEA_HepaRG_PEG10: Life Technologies and Expression Analysis (LTEA) Assay for Paternally Expressed 10 (PEG10) using HepaRG (AID 2283520);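 on AC50: PEG10 transcript by qRT-PCR normalised to ACTB GAPDH and POLR2A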
In short: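 After 48 h exposure of differentiated HepaRG cells (0.5% DMSO vehicle, eight concentrations up to 100 uM, duplicates), PEG10 mRNA was measured by TaqMan qRT-PCR. Values were normalised to endogenous control genes and analysed bidirectionally against vehicle.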

[6] = read-out: Nuclear factor NF-kappa-B p105 subunit (Homo sapiens) (UniProt P19838); experiment: LTEA_HepaRG_NFKB1: Life Technologies and Expression Analysis (LTEA) Assay for Nuclear Factor Kappa B Subunit 1 (NFKB1) using HepaRG (AID 2283521)
In short: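 Differentiated human HepaRG cells were exposed for 48 h in serum-free induction medium to eight concentrations (top 100 uM, half-log steps, 0.5% DMSO), in duplicate. NFKB1 mRNA was measured by TaqMan qRT-PCR, normalized to ACTB/GAPDH/POLR2A, and fitted bidirectionally against DMSO.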

[7] = read-out: Protein phosphatase 2A (PPP2R4), PTPA (gene 5524); experiment: LTEA_HepaRG_PPP2R4: Life Technologies and Expression Analysis (LTEA) Assay for Protein phosphatase 2A (PPP2R4) using HepaRG (AID 2283522)
In short: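 Using HepaRG cultures maintained in 0.5% DMSO, chemicals are tested 48 h at up to 100 uM in duplicate. Induction or suppression of PPP2R4 mRNA, measured by qRT-PCR, is fitted bidirectionally against the vehicle baseline.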

[8] = read-out: solute carrier (SLC22A1), SLC22A1 (gene 6580); experiment: LTEA_HepaRG_SLC22A1: Life Technologies and Expression Analysis (LTEA) Assay for solute carrier (SLC22A1) using HepaRG (AID 2283524)
In short: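 qRT-PCR readout (TaqMan, Fluidigm arrays) of SLC22A1 transcript, normalized to three housekeeping genes; bidirectional curve fit relative to 0.5% DMSO vehicle. Differentiated human HepaRG cells, 48 h chemical exposure, top concentration 100 uM, half-log steps, eight points.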

[9] = read-out: Pyruvate Dehydrogenase Kinase 4 (PDK4), PDK4 (gene 5166); experiment: LTEA_HepaRG_PDK4: Life Technologies and Expression Analysis (LTEA) Assay for Pyruvate Dehydrogenase Kinase 4 (PDK4) using HepaRG (AID 2283525)
In short: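 HepaRG (human liver line), 48 h chemical exposure, 8-pt half-log CRC top 100 uM, 0.5% DMSO vehicle, duplicates. Readout: TaqMan qRT-PCR of PDK4 mRNA, housekeeping-normalized; gain/loss fit relative to DMSO baseline.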

[10] = read-out: Phosphatase and tensin (PTEN), PTEN (gene 5728); experiment: LTEA_HepaRG_PTEN: Life Technologies and Expression Analysis (LTEA) Assay for Phosphatase and tensin (PTEN) using HepaRG (AID 2283523)
In short: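 HepaRG, 48 h exposure, 8-pt half-log series from 100 uM top, 0.5% DMSO vehicle, duplicates. Readout: Fluidigm qRT-PCR of PTEN transcript; housekeeping normalization (ACTB, GAPDH, POLR2A). Gain or loss fitted relative to DMSO baseline.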

Measured: AC50

Sequence of Nuclear factor NF-kappa-B p105 subunit (Homo sapiens) (P19838 whole entry, looked up): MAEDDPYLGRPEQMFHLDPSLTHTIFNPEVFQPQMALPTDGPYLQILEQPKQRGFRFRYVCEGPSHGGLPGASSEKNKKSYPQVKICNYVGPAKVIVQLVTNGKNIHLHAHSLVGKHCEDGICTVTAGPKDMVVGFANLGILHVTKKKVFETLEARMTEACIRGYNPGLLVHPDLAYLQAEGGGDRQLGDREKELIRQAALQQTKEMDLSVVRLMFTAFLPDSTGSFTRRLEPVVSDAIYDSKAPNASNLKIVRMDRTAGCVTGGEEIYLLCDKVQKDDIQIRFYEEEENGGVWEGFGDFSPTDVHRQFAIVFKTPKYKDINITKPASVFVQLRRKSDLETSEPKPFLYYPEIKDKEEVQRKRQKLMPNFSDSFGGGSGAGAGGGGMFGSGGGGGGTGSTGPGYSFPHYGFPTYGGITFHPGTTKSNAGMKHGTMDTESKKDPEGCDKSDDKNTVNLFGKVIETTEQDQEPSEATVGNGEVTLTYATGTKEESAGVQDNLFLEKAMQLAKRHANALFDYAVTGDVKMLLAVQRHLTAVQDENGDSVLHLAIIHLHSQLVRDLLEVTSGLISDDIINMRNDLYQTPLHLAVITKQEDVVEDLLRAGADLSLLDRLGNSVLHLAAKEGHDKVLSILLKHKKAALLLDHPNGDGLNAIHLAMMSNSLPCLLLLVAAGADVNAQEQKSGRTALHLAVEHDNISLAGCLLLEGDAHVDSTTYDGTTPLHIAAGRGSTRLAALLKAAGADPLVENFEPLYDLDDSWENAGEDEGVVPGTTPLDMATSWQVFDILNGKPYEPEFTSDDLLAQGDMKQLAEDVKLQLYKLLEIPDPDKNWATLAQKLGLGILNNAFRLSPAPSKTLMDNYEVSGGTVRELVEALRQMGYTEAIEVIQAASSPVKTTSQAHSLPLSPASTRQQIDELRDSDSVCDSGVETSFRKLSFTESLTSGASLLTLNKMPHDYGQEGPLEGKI

CCOP(=S)(OCC)Oc1cc(C)nc(C(C)C)n1
inactive: [1] | [2] | [3] | [4] | [6] | [7] | [8] | [9]
active: [5] 50 µM

CCCCSP(=O)(SCCCC)SCCCC
active: [8] 78.9 µM | [9] 77.5 µM
inactive: [1] | [2] | [3] | [4] | [5] | [7]

CNC(=O)Oc1cccc2c1OC(C)(C)O2
inactive: [2] | [3] | [4] | [5] | [7] | [10] | [8] | [9]

CCC(CC)Nc1c([N+](=O)[O-])cc(C)c(C)c1[N+](=O)[O-]
active: [5] 50 µM
inactive: [2] | [3] | [4] | [6] | [7] | [8] | [9]

C[Si](Cn1cncn1)(c1ccc(F)cc1)c1ccc(F)cc1
active: [3] 68.1 µM | [4] 11.6 µM | [8] 63.1 µM
inactive: [5] | [7] | [9]

CCC(=NOC/C=C/Cl)C1=C(O)CC(C2CCOCC2)CC1=O (stereo unspecified)
inactive: [2] | [3] | [4] | [5] | [6] | [7] | [8] | [9]

Cc1cc(C2CC2)nc(Nc2ccccc2)n1
inactive: [2] | [3] | [4] | [5] | [7] | [9]
active: [8] 67.7 µM

CC(Oc1cccc(Cl)c1)C(=O)O (stereo unspecified)
inactive: [2] | [3] | [4] | [5] | [7] | [8] | [9]

CCOP(=S)(OCC)Oc1ccc([N+](=O)[O-])cc1
inactive: [2] | [3] | [4] | [5] | [6] | [7] | [8] | [9]

CCC(=O)Nc1ccc(Cl)c(Cl)c1
active: [3] 50 µM | [5] 65 µM | [8] 50 µM
inactive: [2] | [4] | [7] | [9]

C#CC(C)(C)NC(=O)c1cc(Cl)cc(Cl)c1
inactive: [3] | [4] | [6] | [7] | [8] | [9]
active: [5] 50 µM

Nc1c(Cl)cc([N+](=O)[O-])cc1Cl
inactive: [2] | [4]
active: [3] 12.3 µM | [5] 36.7 µM | [6] 12.2 µM | [7] 50 µM | [8] 60.8 µM | [9] 50 µM

CC(C1CC1)C(O)(Cn1cncn1)c1ccc(Cl)cc1 (stereo unspecified)
active: [8] 66.9 µM
inactive: [2] | [3] | [5] | [6] | [7] | [9]

CNc1cnn(-c2cccc(C(F)(F)F)c2)c(=O)c1Cl
inactive: [2] | [4] | [6] | [7] | [9]
active: [3] 19.6 µM | [5] 32 µM | [8] 50 µM

CCc1cnc(C2=NC(C)(C(C)C)C(=O)N2)c(C(=O)O)c1 (stereo unspecified)
inactive: [2] | [3] | [4] | [5] | [7] | [10] | [8] | [9]

CSC1=N[C@@](C)(c2ccccc2)C(=O)N1Nc1ccccc1
inactive: [2] | [4] | [7]
active: [3] 31.2 µM | [5] 20.1 µM | [8] 34.2 µM | [9] 12.7 µM

COc1cc(OC)nc(Sc2cccc(Cl)c2C(=O)O)n1
inactive: [2] | [3] | [4] | [5] | [6] | [7] | [8] | [9]

COP(=O)(OC)C(O)C(Cl)(Cl)Cl (stereo unspecified)
inactive: [2] | [3] | [4] | [5] | [6] | [7] | [10] | [8] | [9]

CCOP(=S)(OCC)SCCSCC
inactive: [2] | [3] | [4] | [5] | [6] | [7] | [8] | [9]
